Active and inactive are the calls of the source.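 How the source made its calls, unless noted: active means viability loss from added drug above about 55%, and viability with drug at most 40%, in both replicates (limit read from the data, passing the limit was not always enough); inconclusive means both conditions met in only one replicate; inactive means neither replicate meets both conditions.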

We go through 21 compounds from PubChem BioAssay.

The nature of assay [1]: SK-BR-3 cell growth inhibitors, pilot screen, 24 h, human (AID 572;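 active means viability at or below 10% of carrier control in both of two separate runs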;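 further: compound exposure lasted between 18 and 24 h rather than exactly 24 h; 100% = carrier-treated control wells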). The note with it: SK-BR-3 viability, CellTiter-Glo luminescence, at 10 µM, stronger effect = lower value. (In general: Cellular ATP, detected with luciferase, serves as a proxy for viable cell number.)
A short description of assay [2]: growth inhibitors of H69AR lung tumor, primary screen, human, duplicate replicates (AID 580;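 active means viability at or under a set limit in both replicates, limit being median viability minus 3 SD, cut at about 48% in these data, passing the limit was not always enough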;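 further: 100% = mean luminescence of untreated wells and 0% = no signal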). The note with it: H69AR lung tumor cells viability, ATP luminescence, 72 h; at 10 µM; stronger effect = lower value.
Assay [3] can be described thus: reversal of MRP1-mediated doxorubicin resistance, pilot screen, H69AR cells, doxorubicin co-treatment (AID 601). The note with it: CellTiter-Glo, 72 h, at 10 µM; for differential viability (reversal): stronger effect = higher value.
Assay [4] can be described thus: 384-well plate pilot, post-Golgi transport modulator project, inhibition of yeast transport mutant growth (AID 636; in the data active means inhibition above about 31%). The note with it: absorbance 615 nm, about 18 h, stronger effect = higher value.
Assay [5] in a line: growth suppression of yeast trafficking mutant, preliminary HTS, modulators of trafficking downstream of Golgi apparatus project, 1536-format plate, OD 615 nm (AID 637; in the data active means inhibition above about 30%). The note with it: yeast transport mutant growth, absorbance 615 nm, 18 h; stronger effect = higher value.
A short description of assay [6]: HUVEC growth inhibition – cell-based, human, primary screen (AID 575;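 active means viability at or below 30% in both replicate assays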;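 further: 100% = median of untreated cell wells with 0.1% DMSO on each plate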). The note with it: HUVEC proliferation, CellTiter-Glo luminescence, 72 h; at 10 µM; stronger effect = lower value.
Where [7] appears, read: H69AR cells + 2 uM doxorubicin, measured here: viability with 2 uM doxorubicin, stronger effect = lower value.
Where [8] appears, read: H69AR cells, compound alone cytotoxicity.

As a reminder, the viability is a read-out of living cells in per cent, often relative to untreated cells. One may read the inhibition as the change of the read-out against control, counted positive when it falls. Turning to `CN1CCN(C2=Nc3cc(Cl)ccc3Nc3ccccc32)CC1`, the viability in assay [1] is 94% (inactive); in assay [2], 68% (inactive); in assay [3] (setting [7]) it was 51%; in assay [3] (setting [8]), 68%. Besides, the differential viability (reversal) in assay [3] (H69AR cells + 2 uM doxorubicin) is 17% (inactive). Moreover, the inhibition was 1.82% (inactive) in assay [4] and 3.67% (inactive) in assay [5].

`Cc1nnc(NCc2n[nH]c(=O)c3ccccc23)c2ccccc12`: the viability in assay [1] is 72% (inactive); in assay [2], 67.1% (inactive); in assay [3] (setting [7]), 81.9%; in assay [3] (setting [8]), 67.1%. Further, the differential viability (reversal) in assay [3] (H69AR cells + 2 uM doxorubicin) was -14.8% (inactive). The inhibition in assay [4] is -3.38% (inactive); in assay [5] it was 1.64% (inactive).

As for `COc1ccc(Cl)cc1C(=O)NCCc1ccc(S(=O)(=O)NC(=O)NC2CCCCC2)cc1`, the viability in assay [1] was 116% (inactive); in assay [2] it was 93.5% (inactive); in assay [3] (setting [7]) it was 103%; in assay [3] (setting [8]), 93.5%. Besides, in assay [3] (H69AR cells + 2 uM doxorubicin), the differential viability (reversal) is -9.18% (inactive). The inhibition in assay [4] is 0.26% (inactive); in assay [5], -1.33% (inactive).

On to `Oc1ccc(/C=C/c2cc(O)cc(O)c2)cc1`, for which the viability in assay [1] was 115% (inactive); in assay [2] it was 76.9% (inactive); in assay [3] (setting [7]) it was 88.6%; in assay [3] (setting [8]), 76.9%. In addition, the differential viability (reversal) in assay [3] (H69AR cells + 2 uM doxorubicin) was -11.7% (inactive). Besides, the inhibition in assay [4] was 0.13% (inactive); in assay [5], -5.17% (inactive).

`CCCCn1c(SCc2ccc(Cl)cc2)nc2c1c(=O)[nH]c(=O)n2C`: the viability in assay [1] is 80% (inactive); in assay [2], 76.7% (inactive); in assay [3] (setting [7]), 70.7%; in assay [3] (setting [8]), 76.7%. The differential viability (reversal) in assay [3] (H69AR cells + 2 uM doxorubicin) is 6.03% (inactive). In addition, the inhibition in assay [4] is -4% (inactive); in assay [5] it was 0.73% (inactive).

Turning to `O=C(O)c1ccc2c3c(ncnc13)-c1ccccc1C2=O`, the viability in assay [1] was 60.5% (inactive); in assay [2], 80.3% (inactive); in assay [3] (setting [7]), 99.8%; in assay [3] (setting [8]), 80.3%. In addition, in assay [3] (H69AR cells + 2 uM doxorubicin), the differential viability (reversal) was -19.5% (inactive). The inhibition is 5.51% (inactive) in assay [4] and 1.67% (inactive) in assay [5].

For the compound `CC(=O)Nc1ccccc1OCC(=O)c1cc(C)n(Cc2cccs2)c1C`, the viability in assay [1] was 92% (inactive); in assay [2], 85.8% (inactive); in assay [3] (setting [7]), 90.2%; in assay [3] (setting [8]), 85.8%. Besides, the differential viability (reversal) in assay [3] (H69AR cells + 2 uM doxorubicin) was -4.4% (inactive). Also, the inhibition in assay [4] was -3.01% (inactive); in assay [5], -3.45% (inactive).

On to `O=S(=O)(c1ccc(Oc2ccc(-c3nnco3)cc2)nc1)N1CCC(Cc2ccccc2)CC1`, for which the viability was 109% (inactive) in assay [1], 60.4% in assay [3] (setting [7]) and 51.9% in assay [3] (setting [8]). The differential viability (reversal) in assay [3] (H69AR cells + 2 uM doxorubicin) is -8.52% (inactive). In addition, the inhibition is -4.11% (inactive) in assay [4] and -10.3% (inactive) in assay [5].

Turning to `O=C(NC1CC1)c1cccc(Nc2ccc(-c3ccc4c(c3)OCCO4)nn2)c1`, the viability is 76% (inactive) in assay [1], 61.2% in assay [3] (setting [7]) and 49.1% in assay [3] (setting [8]). For the same compound, the differential viability (reversal) in assay [3] (H69AR cells + 2 uM doxorubicin) is -12% (inactive). Further, the inhibition in assay [4] was -0.81% (inactive); in assay [5], -5.82% (inactive).

On to `CC(=O)C(Sc1ncnc2c1nnn2-c1ccc(F)cc1)C(=O)N(C)C` (stereo unspecified), for which the viability was 136% (inactive) in assay [1], 61% in assay [3] (setting [7]) and 48.7% in assay [3] (setting [8]). The differential viability (reversal) in assay [3] (H69AR cells + 2 uM doxorubicin) was -12.3% (inactive). Moreover, the inhibition in assay [4] was -3.12% (inactive); in assay [5] it was 4.1% (inactive).

Take `CCOC(=O)c1cc(-c2ccc(Cl)s2)nc2c1c(C)nn2C`: the results for the viability in assay [1], in assay [3] (setting [7]) and in assay [3] (setting [8]) were 66.5% (inactive), 62% and 35.8%, respectively. Besides, the differential viability (reversal) in assay [3] (H69AR cells + 2 uM doxorubicin) is -26.2% (inactive). In addition, the inhibition is -1.45% (inactive) in assay [4] and -0.82% (inactive) in assay [5].

With `COC(=O)Nc1nc2ccc(Sc3ccccc3)cc2[nH]1`, the viability in assay [1] was 90% (inactive); in assay [3] (setting [7]), 25.1%; in assay [3] (setting [8]) it was 11.7%. Further, the differential viability (reversal) in assay [3] (H69AR cells + 2 uM doxorubicin) was -13.4% (inactive). In addition, the values for the inhibition in assay [4] and in assay [5] were 3.25% (inactive) and 25.2% (inactive), respectively.

For the compound `O=C(Nc1ccc(Cl)cc1)N1CCSCC1`, the viability was 97.6% (inactive) in assay [6], 107% (inactive) in assay [2], 89.6% in assay [3] (setting [7]) and 107% in assay [3] (setting [8]). In assay [3] (H69AR cells + 2 uM doxorubicin), the differential viability (reversal) was 17% (inactive). Moreover, the results for the inhibition in assay [4] and in assay [5] were -1.45% (inactive) and -0.16% (inactive), respectively.

For `Clc1ccc(OCc2nnc(SCCN3CCCCC3)n2Cc2ccco2)cc1`, the viability in assay [1] was 90% (inactive); in assay [3] (setting [7]), 43.3%; in assay [3] (setting [8]) it was 38.6%. In assay [3] (H69AR cells + 2 uM doxorubicin), the differential viability (reversal) was -4.72% (inactive). Besides, the inhibition in assay [4] is -7.33% (inactive); in assay [5], -1.82% (inactive).

For `C=C(CC)C(=O)c1ccc(OCC(=O)O)c(Cl)c1Cl`, the results for the viability in assay [1], in assay [3] (setting [7]) and in assay [3] (setting [8]) were 86% (inactive), 48.5% and 49.4%, respectively. The differential viability (reversal) in assay [3] (H69AR cells + 2 uM doxorubicin) was 0.86% (inactive). Further, the inhibition was -2.47% (inactive) in assay [4] and -0.5% (inactive) in assay [5].

Regarding `CCCC(=O)Nc1ccccc1-c1nnn(CC(=O)Nc2ccc(OC)cc2)n1`, the viability was 73.8% (inactive) in assay [6], 83.1% (inactive) in assay [2], 97.2% in assay [3] (setting [7]) and 83.1% in assay [3] (setting [8]). Moreover, the differential viability (reversal) in assay [3] (H69AR cells + 2 uM doxorubicin) was -14.1% (inactive). Further, the inhibition in assay [4] is -3.33% (inactive); in assay [5], 5.4% (inactive).

As for `COc1ccc(Cl)cc1-c1n[nH]c(=S)o1`, the viability was 86.9% (inactive) in assay [6], 95.5% (inactive) in assay [2], 81.8% in assay [3] (setting [7]) and 95.5% in assay [3] (setting [8]). Further, the differential viability (reversal) in assay [3] (H69AR cells + 2 uM doxorubicin) was 13.7% (inactive). The inhibition is -6.4% (inactive) in assay [4] and -1.27% (inactive) in assay [5].

On to `CCOC(=O)c1ccc(NC(=O)N2CCN(CCc3ccccc3)CC2)cc1`, for which the viability was 91.7% (inactive) in assay [6], 101% (inactive) in assay [2], 90.4% in assay [3] (setting [7]) and 101% in assay [3] (setting [8]). Further, the differential viability (reversal) in assay [3] (H69AR cells + 2 uM doxorubicin) is 10.2% (inactive). The inhibition in assay [4] was -2.11% (inactive); in assay [5], -0.32% (inactive).

With `CNCCCN1c2ccccc2CCc2ccccc21`, the viability in assay [6] is 82.1% (inactive); in assay [2] it was 90.4% (inactive); in assay [3] (setting [7]), 75.8%; in assay [3] (setting [8]), 90.4%. In addition, the differential viability (reversal) in assay [3] (H69AR cells + 2 uM doxorubicin) was 14.6% (inactive).

As for `COc1cccc(-c2cc(C(=O)Nc3cc(C)n(Cc4ccc(Cl)cc4)n3)no2)c1`, the viability is 57.5% (inactive) in assay [1], 58.5% in assay [3] (setting [7]) and 52.1% in assay [3] (setting [8]). In addition, the differential viability (reversal) in assay [3] (H69AR cells + 2 uM doxorubicin) is -6.4% (inactive). The inhibition in assay [4] was -6.35% (inactive); in assay [5] it was -7% (inactive).

In the case of `CCC(=O)Oc1ccc(/C(CC)=C(\CC)c2ccc(OC(=O)CC)cc2)cc1`, the viability in assay [1] was 131% (inactive); in assay [3] (setting [7]), 49.2%; in assay [3] (setting [8]), 8.75%. Also, the differential viability (reversal) in assay [3] (H69AR cells + 2 uM doxorubicin) was -40.5% (inactive). Also, the inhibition in assay [4] is -0.39% (inactive); in assay [5] it was -4.67% (inactive).
